# Results from PubChem BioAssay (NCATS).
# A number with no mark means an inactive call. Results filed as inconclusive are left out. Calls of active or inactive are those of the source. Unless noted, the call rests on the fitted dose curve; in most records, active means well fitted curve in the direction sought with a large enough effect; inconclusive means small, poorly fitted or top-dose-only effect, or another doubt; inactive means no such curve, though single readings can be large; an effect the other way counts as inactive or inconclusive.
# Tests used:
# [1] = AP1 Signaling Pathway (AID 357; active means well fitted curve in either direction with a large enough effect, not every such curve was filed as active;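 further: ME-180 reporter cells stimulated with EGF at its EC50 level; on the % scale 0 is the no-effect control and ±100 the full control effect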); conditions: ME-180 AP-1-bla reporter, EGF-induced, beta-lactamase ratio, 5 h; at 7.69 µM (top of the series) unless noted
# Outline: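 Titration-series screen for positive or negative modulators of EC50 EGF-induced signaling in ME-180 cells carrying an AP-1-driven beta-lactamase reporter. After 5 hours at 37 degrees Celsius, CCF4 460nm/530nm emission ratio gave %Activity; AC50 values derived.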
# [2] = target: Cytochrome P450 1A2 (Homo sapiens) (UniProt P05177); test: p450-cyp1a2 (AID 410; calls by dose curve; further: potency means the concentration at half of the fitted maximal effect)
# Sequence of Cytochrome P450 1A2 (Homo sapiens) (P05177 whole entry, looked up): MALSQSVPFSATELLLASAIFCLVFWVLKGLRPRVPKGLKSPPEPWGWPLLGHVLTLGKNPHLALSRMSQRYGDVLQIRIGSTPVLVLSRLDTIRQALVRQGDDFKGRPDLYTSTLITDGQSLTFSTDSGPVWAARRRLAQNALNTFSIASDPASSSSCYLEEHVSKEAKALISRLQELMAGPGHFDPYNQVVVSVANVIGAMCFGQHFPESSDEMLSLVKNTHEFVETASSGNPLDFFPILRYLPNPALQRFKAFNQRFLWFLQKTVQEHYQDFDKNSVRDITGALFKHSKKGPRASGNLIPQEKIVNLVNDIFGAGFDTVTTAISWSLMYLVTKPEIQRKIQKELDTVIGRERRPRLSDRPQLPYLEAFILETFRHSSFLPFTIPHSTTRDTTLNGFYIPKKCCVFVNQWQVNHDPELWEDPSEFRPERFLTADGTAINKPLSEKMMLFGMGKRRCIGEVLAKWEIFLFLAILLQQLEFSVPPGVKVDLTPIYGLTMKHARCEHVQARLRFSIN
# Outline: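 Luminescent demethylation readout: Luciferin-ME (100uM, equal to Km) turned over by 20nM CYP1A2 for 60 min at room temperature after NADPH regeneration addition, following 10 min compound preincubation. Normalization used 57 uM furafylline as full inhibition.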
# [3] = Stat Signaling Pathway (AID 446; active means well fitted curve in either direction with a large enough effect, not every such curve was filed as active;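 further: ME-180 cervical cancer cells given 40 pM IL-6 alongside compound; SIE-controlled beta-lactamase reporter measured as 460/530 nm FRET emission ratio; on the % scale 0 is the no-effect control and ±100 the full control effect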); conditions: ME-180 (cervical carcinoma) SIE beta-lactamase reporter, IL-6 stimulated, 5 h; at 7.69 µM (top of the series) unless noted
# Outline: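 Overnight-plated ME-180 cells bearing a STAT Inducible Element beta-lactamase reporter; 5 h co-exposure to compound and 40 pM IL-6; values normalized to 300 pM IL-6 and 125 nM JAK inhibitor controls.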
# [4] = target: Glucocorticoid receptor (Homo sapiens) (UniProt P04150); test: GR-GFP Redistribution (AID 450;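 active means compounds whose dose series gives a full or clear partial fitted curve of increased nuclear translocation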; further: potency means the concentration at half of the fitted maximal effect); conditions: U2OS GR-GFP nuclear translocation, laser cytometry, 2 h
# Sequence of Glucocorticoid receptor (Homo sapiens) (P04150 whole entry, looked up, the tested form may be a part): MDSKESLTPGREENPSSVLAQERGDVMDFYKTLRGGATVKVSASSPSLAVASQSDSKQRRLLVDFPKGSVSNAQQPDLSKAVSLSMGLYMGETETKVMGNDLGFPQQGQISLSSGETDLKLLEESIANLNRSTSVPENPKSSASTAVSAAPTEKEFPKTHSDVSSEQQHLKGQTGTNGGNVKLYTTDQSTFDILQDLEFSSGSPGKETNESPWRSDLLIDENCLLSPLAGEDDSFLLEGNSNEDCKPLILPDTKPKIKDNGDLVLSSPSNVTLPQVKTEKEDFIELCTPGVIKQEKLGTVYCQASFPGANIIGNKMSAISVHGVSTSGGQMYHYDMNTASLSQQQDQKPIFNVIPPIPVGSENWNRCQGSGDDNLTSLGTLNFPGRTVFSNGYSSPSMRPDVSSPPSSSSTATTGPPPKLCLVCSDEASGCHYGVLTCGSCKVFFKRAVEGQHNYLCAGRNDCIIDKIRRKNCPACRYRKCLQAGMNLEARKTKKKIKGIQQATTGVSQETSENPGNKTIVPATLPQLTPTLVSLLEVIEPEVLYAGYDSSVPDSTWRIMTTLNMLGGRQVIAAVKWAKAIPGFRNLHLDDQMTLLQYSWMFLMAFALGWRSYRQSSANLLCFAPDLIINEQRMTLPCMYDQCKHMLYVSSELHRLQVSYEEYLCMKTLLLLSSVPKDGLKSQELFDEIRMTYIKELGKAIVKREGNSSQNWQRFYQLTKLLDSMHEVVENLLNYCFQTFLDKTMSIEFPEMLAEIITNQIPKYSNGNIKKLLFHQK
# [5] = target: Glucocorticoid receptor (Homo sapiens) (UniProt P04150); test: GR-EFC Redistribution (AID 451; calls by dose curve; further: potency means the concentration at half of the fitted maximal effect); conditions: CHO-K1 GR-EFC translocation, beta-gal luminescence, 2 h
# Outline: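 Translocation of GR-ED fusion to nuclear EA restores b-gal, read by luminescence after 1 h room-temperature detection. Engineered CHO-K1 biosensor cells, 1,000/well, exposed 2 h at 37 C to titrations up to 46 uM final.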
# [6] = target: Mitogen-activated protein kinase 10 (Mus musculus) (UniProt Q61831); test: JNK3 AlphaScreen Assay (AID 530; active means well fitted curve in either direction with a large enough effect, not every such curve was filed as active;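 further: kinase came from lysate of stimulated human HepG2 cells; signal reports phosphorylation of biotinylated GST-cJun 1-79 at Ser73 with 10 µM ATP; on the % scale 0 is the no-effect control and ±100 the full control effect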)
# Outline: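 qHTS titrations with 15 min compound pre-incubation before adding ATP (10 uM final). Read-out: AlphaScreen of Ser73-phosphorylated biotin-GST-cJun using HepG2 lysate JNK3 activated by IL-1β and TNFα.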
# [7] = target: 3',5'-cyclic-AMP phosphodiesterase 4B (Homo sapiens) (UniProt Q07343); test: qHTS Assay for Inhibitors of PDE-IV (AID 607; active means well fitted activation curve with a large enough effect in the main read-out, with a control signal flat, not every such curve was filed as active; further: % of control where 0% means no effect)
# Sequence of 3',5'-cyclic-AMP phosphodiesterase 4B (Homo sapiens) (Q07343 whole entry, looked up): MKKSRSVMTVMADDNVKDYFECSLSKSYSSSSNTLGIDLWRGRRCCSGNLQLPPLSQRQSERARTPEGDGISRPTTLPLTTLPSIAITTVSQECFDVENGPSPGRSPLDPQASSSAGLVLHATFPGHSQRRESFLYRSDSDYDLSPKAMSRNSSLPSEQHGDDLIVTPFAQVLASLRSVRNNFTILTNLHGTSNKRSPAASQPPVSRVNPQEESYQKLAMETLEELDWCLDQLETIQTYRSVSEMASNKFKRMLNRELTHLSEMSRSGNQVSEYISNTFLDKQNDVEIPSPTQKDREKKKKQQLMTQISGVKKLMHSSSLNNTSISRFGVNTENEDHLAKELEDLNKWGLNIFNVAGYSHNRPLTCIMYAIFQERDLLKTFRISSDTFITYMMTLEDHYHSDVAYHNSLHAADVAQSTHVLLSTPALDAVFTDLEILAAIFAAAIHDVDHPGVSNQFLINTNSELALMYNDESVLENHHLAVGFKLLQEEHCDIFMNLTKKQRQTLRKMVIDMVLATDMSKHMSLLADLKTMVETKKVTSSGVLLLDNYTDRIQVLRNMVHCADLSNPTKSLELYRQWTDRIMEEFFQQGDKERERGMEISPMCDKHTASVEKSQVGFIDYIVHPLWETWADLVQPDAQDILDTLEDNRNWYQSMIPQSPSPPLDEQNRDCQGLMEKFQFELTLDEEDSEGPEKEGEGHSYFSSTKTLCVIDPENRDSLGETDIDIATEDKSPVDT
# Outline: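 Live HEK293 cells with a modified cyclic nucleotide-gated (CNG) channel report intracellular cAMP via membrane-potential dye fluorescence (ex 535/em 590 nm). Endogenous PDE-IV was targeted. Compounds were tested at up to 22.9 uM final; RO 20-1724 100 uM served as control.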
# [8] = target: Cytochrome P450 3A4 (Homo sapiens) (UniProt P08684); test: qHTS Assay for Activators of Cytochrome P450 3A4 (AID 885); further: nearly all actives have a fitted effect of over 65% in size
# Sequence of Cytochrome P450 3A4 (Homo sapiens) (P08684 whole entry, looked up): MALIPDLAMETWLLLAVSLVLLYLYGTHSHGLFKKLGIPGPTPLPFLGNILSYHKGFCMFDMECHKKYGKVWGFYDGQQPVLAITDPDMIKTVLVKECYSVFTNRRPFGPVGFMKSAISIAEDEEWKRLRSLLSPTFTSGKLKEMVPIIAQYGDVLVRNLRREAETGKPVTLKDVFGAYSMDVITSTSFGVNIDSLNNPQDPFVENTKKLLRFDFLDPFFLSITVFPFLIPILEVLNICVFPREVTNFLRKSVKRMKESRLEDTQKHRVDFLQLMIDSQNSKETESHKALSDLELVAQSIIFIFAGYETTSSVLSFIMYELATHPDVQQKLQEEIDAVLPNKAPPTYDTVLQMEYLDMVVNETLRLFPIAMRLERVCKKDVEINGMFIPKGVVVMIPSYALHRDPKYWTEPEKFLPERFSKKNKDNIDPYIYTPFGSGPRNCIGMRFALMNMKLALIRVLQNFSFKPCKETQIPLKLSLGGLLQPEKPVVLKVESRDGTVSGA
# Outline: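 Using 20nM recombinant human CYP3A4 in potassium phosphate (200mM), substrate Luciferin-PPXE at 25uM, luminescent luciferin detection followed a 60-min RT NADPH reaction; data scaled to 57 uM ketoconazole.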
# [9] = target: Dual specificity protein kinase CLK4 (Homo sapiens) (UniProt Q9HAZ1); test: qHTS Assay for Inhibitors of CDC-like Kinase 4 (Kinase-Glo Assay) (AID 1770); further: nearly all actives have a fitted effect of over 65% in size; further: potency means the concentration at half of the fitted maximal effect
# Sequence of Dual specificity protein kinase CLK4 (Homo sapiens) (Q9HAZ1 whole entry, looked up): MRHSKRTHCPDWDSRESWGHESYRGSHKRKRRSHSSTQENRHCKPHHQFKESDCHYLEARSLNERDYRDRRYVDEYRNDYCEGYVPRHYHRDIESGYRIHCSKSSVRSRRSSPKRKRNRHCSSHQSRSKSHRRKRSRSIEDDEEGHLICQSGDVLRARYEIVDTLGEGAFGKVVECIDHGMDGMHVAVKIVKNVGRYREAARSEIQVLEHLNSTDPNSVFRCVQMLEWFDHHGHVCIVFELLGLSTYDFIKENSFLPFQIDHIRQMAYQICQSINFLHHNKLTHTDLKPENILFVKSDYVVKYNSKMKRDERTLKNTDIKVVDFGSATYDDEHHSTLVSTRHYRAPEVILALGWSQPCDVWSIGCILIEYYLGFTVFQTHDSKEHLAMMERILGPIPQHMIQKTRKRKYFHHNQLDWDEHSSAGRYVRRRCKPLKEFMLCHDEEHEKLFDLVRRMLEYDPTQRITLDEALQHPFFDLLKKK
# Outline: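 25 nM Clk4 with 100 uM RS repeat peptide and 1 uM ATP (final) in Tris pH7.5, 10 mM MgCl2, 4.5 h at room temperature. Remaining ATP measured by Kinase-Glo luciferase luminescence.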
# [10] = target: Dual specificity protein kinase CLK4 (Homo sapiens) (UniProt Q9HAZ1); test: qHTS Assay for Inhibitors of CDC-like Kinase 4 (ADP-Glo Assay) (AID 1771); further: nearly all actives have a fitted effect of over 70% in size; further: potency means the concentration at half of the fitted maximal effect
# Outline: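 ADP production was read by ADP-Glo luminescence after residual ATP depletion, following 1 h room-temperature reaction of 25 nM Clk4, 1 uM ATP and 100 uM RS peptide with MgCl2, EGTA, DTT and Triton X-100.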
# [11] = target: Dual specificity protein kinase CLK4 (Homo sapiens) (UniProt Q9HAZ1); test: qHTS Assay for Inhibitors of CDC-like Kinase 4 (ADP-FP Assay) (AID 1795); further: nearly all actives have a fitted effect of over 60% in size; further: potency means the concentration at half of the fitted maximal effect
# Outline: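 Recombinant Clk4 (6.25 nM) phosphorylated 100 uM RS repeat peptide with 1 uM ATP in 25 mM Tris pH 7.5, 10 mM MgCl2, 0.5 mM EGTA, 2.5 mM DTT, 0.01% Triton X-100 for 1 h. ADP was detected by Transcreener ADP2 competitive fluorescence polarization after 30 min at room temperature.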
# [12] = target: Ubiquitin carboxyl-terminal hydrolase 1 (Homo sapiens) (UniProt O94782); test: Inhibitors of USP1/UAF1: Pilot qHTS (AID 504865); further: nearly all actives have a fitted effect of over 35% in size; further: potency means the concentration at half of the fitted maximal effect
# Sequence of Ubiquitin carboxyl-terminal hydrolase 1 (Homo sapiens) (O94782 whole entry, looked up): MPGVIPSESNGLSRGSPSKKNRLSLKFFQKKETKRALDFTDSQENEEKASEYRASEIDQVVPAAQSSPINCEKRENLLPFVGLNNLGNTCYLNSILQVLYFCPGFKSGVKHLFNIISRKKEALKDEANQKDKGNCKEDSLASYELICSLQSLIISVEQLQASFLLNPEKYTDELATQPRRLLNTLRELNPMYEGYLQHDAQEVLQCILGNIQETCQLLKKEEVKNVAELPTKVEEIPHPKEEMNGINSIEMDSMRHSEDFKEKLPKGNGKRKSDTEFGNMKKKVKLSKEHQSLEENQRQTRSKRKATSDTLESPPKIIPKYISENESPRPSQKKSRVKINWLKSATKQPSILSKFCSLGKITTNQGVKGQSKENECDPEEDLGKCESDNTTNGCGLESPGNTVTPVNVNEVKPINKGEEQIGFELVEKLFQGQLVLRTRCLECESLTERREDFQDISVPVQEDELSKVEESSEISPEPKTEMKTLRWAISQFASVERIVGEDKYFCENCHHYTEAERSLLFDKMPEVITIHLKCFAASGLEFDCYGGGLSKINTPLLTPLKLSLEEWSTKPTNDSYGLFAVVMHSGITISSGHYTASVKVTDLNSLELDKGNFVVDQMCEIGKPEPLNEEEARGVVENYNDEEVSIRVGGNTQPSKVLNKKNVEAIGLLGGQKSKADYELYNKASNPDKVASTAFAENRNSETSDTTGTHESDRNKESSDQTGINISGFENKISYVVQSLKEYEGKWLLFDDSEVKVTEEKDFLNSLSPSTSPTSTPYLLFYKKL
# Outline: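 USP1/UAF1 complex at 1 nM preincubated 15 min at room temperature with compound, then Ub-Rho substrate added at 150 nM final. Fluorescence (480/540 nm) read kinetically in 50 mM HEPES pH 7.8, 0.5 mM EDTA, 1 mM TCEP, 0.1 mg/ml BSA, 0.01% Tween-20.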
# [13] = Primary qHTS for small molecule stabilizers of the endoplasmic reticulum resident proteome: Secreted ER Calcium Modulated Protein (SERCaMP) assay (AID 1508630); further: on the % scale 0 is the no-effect control and ±100 the full control effect
# Outline: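 The SH-SY5Y reporter protocol was run at 3 concentrations up to 38.3 uM (primary) or 11 concentrations (follow-up): 16 h compound, 100 nM thapsigargin for 4 h, then extracellular luciferase luminescence.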
# [14] = NFAT Signaling Pathway (AID 444; active means well fitted curve in either direction with a large enough effect, not every such curve was filed as active); conditions: Jurkat NFAT-bla M1, carbachol, beta-lactamase ratio, 5 h; at 7.69 µM (top of the series) unless noted
# Outline: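 Read-out: CCF4 FRET ratio (460 nm/530 nm) after 1 h RT dye loading, used for %activity and AC50 from titration series. Cells: Jurkat NFAT-β-lactamase/M1 line, treated with compound plus 1 uM carbachol for 5 h, 37 °C.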
# [15] = target: Cytochrome P450 3A4 (Homo sapiens) (UniProt P08684); test: qHTS Assay for Inhibitors and Substrates of Cytochrome P450 3A4 (AID 884); further: potency means the concentration at half of the fitted maximal effect; nearly all actives have a fitted effect of over 50% in size
# Outline: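 Luminescent readout of luciferin produced by CYP3A4 (20 nM) dealkylation of Luciferin-PPXE, 25 uM (its KM). NADPH-driven reaction ran 60 min at RT after 10 min compound preincubation; data scaled to 57 uM ketoconazole as 100% inhibition.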
# [16] = target: Cytochrome P450 2D6 (Homo sapiens) (UniProt P10635); test: qHTS Assay for Inhibitors and Substrates of Cytochrome P450 2D6 (AID 891); further: potency means the concentration at half of the fitted maximal effect; nearly all actives have a fitted effect of over 60% in size
# Outline: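 Luminescent read-out of luciferin formed by 5 nM human CYP2D6 demethylating 30 uM Luciferin-ME EGE (Km level) over 60 min at room temperature after NADPH regeneration addition. Data normalized to full inhibition by 1.43 uM quinidine.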
# [17] = target: Lysosomal acid glucosylceramidase (Homo sapiens) (UniProt P04062); test: Glucocerebrosidase-p2 (AID 348; in the data active means potency below about 10 µM; further: potency means the concentration at half of the fitted maximal effect); conditions: purified GBA, blue fluorogenic substrate, 40 min
# Sequence of Lysosomal acid glucosylceramidase (Homo sapiens) (P04062 whole entry, looked up): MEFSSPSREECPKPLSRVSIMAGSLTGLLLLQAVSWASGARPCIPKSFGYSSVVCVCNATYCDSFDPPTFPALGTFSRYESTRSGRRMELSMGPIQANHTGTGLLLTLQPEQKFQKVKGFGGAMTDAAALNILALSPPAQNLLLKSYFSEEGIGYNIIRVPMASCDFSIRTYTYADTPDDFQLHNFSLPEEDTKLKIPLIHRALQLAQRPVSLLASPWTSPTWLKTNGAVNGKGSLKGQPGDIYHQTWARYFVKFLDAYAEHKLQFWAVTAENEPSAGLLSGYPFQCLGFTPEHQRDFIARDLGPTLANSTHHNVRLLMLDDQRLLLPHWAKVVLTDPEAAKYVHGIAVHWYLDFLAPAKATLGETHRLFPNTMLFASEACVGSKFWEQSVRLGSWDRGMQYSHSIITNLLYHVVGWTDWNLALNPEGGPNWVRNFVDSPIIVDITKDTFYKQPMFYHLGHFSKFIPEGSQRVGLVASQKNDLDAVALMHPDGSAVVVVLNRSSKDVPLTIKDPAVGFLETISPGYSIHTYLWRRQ
# Outline: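 Normal human glucocerebrosidase (0.2 nM) with blue fluorogenic substrate (80 uM final) in citrate/phosphate pH 5.9 with 10mM sodium taurocholate, 0.01% tween-20; 40 min RT, NaOH/glycine stop; fluorescence Ex 365/Em 440; AC50 from a titration from 0.6 nM upwards.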
# [18] = target: Cytochrome P450 2C9 (Homo sapiens) (UniProt P11712); test: qHTS Assay for Inhibitors and Substrates of Cytochrome P450 2C9 (AID 883); further: potency means the concentration at half of the fitted maximal effect; nearly all actives have a fitted effect of over 60% in size
# Outline: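 Turnover of Luciferin-H (100uM, KM) by 10nM human CYP2C9 was measured over 60 min at 37C with NADPH regeneration; inhibitors and some substrates reduce luminescence. Data normalized to sulphaphenazole 57uM.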
# [19] = target: Cytochrome P450 2C19 (Homo sapiens) (UniProt P33261); test: qHTS Assay for Inhibitors and Substrates of Cytochrome P450 2C19 (AID 899); further: potency means the concentration at half of the fitted maximal effect; nearly all actives have a fitted effect of over 60% in size
# Sequence of Cytochrome P450 2C19 (Homo sapiens) (P33261 whole entry, looked up): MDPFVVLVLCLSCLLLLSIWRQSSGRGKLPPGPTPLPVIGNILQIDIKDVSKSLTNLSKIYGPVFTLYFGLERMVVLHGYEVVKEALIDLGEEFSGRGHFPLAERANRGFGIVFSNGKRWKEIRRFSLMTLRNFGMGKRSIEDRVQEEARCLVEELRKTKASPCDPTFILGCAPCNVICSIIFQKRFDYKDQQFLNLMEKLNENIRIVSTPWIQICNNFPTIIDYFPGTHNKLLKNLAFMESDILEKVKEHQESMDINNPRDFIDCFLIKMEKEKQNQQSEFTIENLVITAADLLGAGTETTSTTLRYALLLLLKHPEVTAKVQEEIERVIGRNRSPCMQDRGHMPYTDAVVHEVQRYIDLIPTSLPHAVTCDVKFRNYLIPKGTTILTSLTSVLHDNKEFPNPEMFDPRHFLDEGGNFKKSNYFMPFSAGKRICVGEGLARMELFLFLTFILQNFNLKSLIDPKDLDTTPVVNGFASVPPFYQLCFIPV
# Outline: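 Reactions contain 5nM enzyme, 10uM Luciferin-H EGE (KM) and 50mM KPO4; compound preincubates 10 min at 37C, NADPH regeneration starts turnover for 60 min. Luminescence after detection reagent gives activity.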
SMILES,"activity change, negative = inhibition [1]",Potency [2],"activity, negative = inhibition [3]",Potency [4],Potency [5],Potency [6],Potency [7],Potency [8],Potency [9],Potency [10],Potency [11],Potency [12],outcome [13],"activity change, negative = inhibition [14]",Potency [15],Potency [16],Potency [17],Potency [18],Potency [19]
Cc1noc(C)c1-c1ccc2ncnc(NCCN3CCOCC3)c2c1,1.93%,15.8 µM (active),-22.6%,> 46 µM,> 46 µM,inactive,inactive,inactive,8.91 µM (active),6.31 µM (active),8.91 µM (active),inactive,inactive,,,,,,
COc1ccccc1CNc1ccnc(-c2ccc(N(C)C)cc2)n1,-10.1%,0.794 µM (active),-10.8%,> 46 µM,,inactive,inactive,inactive,inactive,inactive,inactive,inactive,inactive,-1.75%,7.94 µM (active),0.501 µM (active),,,
CN(C)c1ncnc2ccc(-c3ccc4c(c3)OCO4)cc12,,,1.73%,> 46 µM,> 46 µM,inactive,inactive,,0.199 µM (active),0.158 µM (active),0.1 µM (active),inactive,inactive,-4.71%,,,> 11.4 µM,,
COc1cccc(Nc2ncc3nc(-c4cc(F)cc(F)c4)c(=O)n(C[C@H]4CCCO4)c3n2)c1,,,,> 9.22 µM,> 46 µM,inactive,inactive,inactive,inactive,inactive,inactive,inactive,inactive,,,,> 11.4 µM,,
O=c1c(-c2cccc(F)c2)nc2cncnc2n1Cc1ccccc1Cl,-4.26%,3.98 µM (active),4.32%,> 9.22 µM,> 46 µM,inactive,,inactive,inactive,inactive,inactive,inactive,inactive,-7.87%,,,,7.94 µM (active),0.794 µM (active)
COc1cccc(Nc2ncc3ncc(=O)n(C[C@H]4CCCO4)c3n2)c1,,,,> 9.22 µM,> 46 µM,inactive,inactive,,1.41 µM (active),1.58 µM (active),0.794 µM (active),inactive,inactive,,,,> 11.4 µM,,
N#Cc1cccc(-c2ccc3ncnc(N4CCNCC4)c3c2)c1,-0.846%,0.631 µM (active),11.7%,> 46 µM,> 46 µM,inactive,inactive,inactive,12.6 µM (active),22.4 µM (active),11.2 µM (active),20 µM (active),inactive,6.74%,,,,,
